Reference: the OligoGym collection

Each sequence was assayed against MYST1 (assay: pooled miR-30 sensor sort-seq; sequence = guide strand). Details: shRNA.
TACTTGAGGCAGTACTCGCAGA gave a sensor-assay potency score (higher = more potent) of -0.834. For TACTTCTCTGAGTTCTTCTGTA, the sensor-assay potency score (higher = more potent) was 0.544. In the case of TTGCGGTAGATCTCTTTCCCGG, the sensor-assay potency score (higher = more potent) is reported as -0.991. For TTGGTTGCGAGTGATCTTGCGC, the sensor-assay potency score (higher = more potent) was -0.436. With TTGTCCACATACTTCACCTTGG the sensor-assay potency score (higher = more potent) was -0.263. With TTGACTTGCTTGTGCTTGGGGG the sensor-assay potency score (higher = more potent) was 0.169. With TATTTCATGTACTTGAGGCAGT the sensor-assay potency score (higher = more potent) was 0.803. Work on TACAGCATCCTTCACTGTCTTG yielded a sensor-assay potency score (higher = more potent) of -0.889. TTGATGGACAGTGTGCCCCGGA showed a sensor-assay potency score (higher = more potent) of -0.00673. With TACTTGACCATATTGAGGGATT the sensor-assay potency score (higher = more potent) was -1.22. For TTTGCCATCAACTTCGTGCACG, the sensor-assay potency score (higher = more potent) was -0.42. TTTGAGGTGCTCCTCCACCAGC gave a sensor-assay potency score (higher = more potent) of -1.45.

What follows are sequences tested against MYST4 in the same assay as above. Details: shRNA.
TTATTTTCTGTATAGCTTCAAG showed a sensor-assay potency score (higher = more potent) of -0.855. Sequence TTTGATGAGATCATCTTCTGGT has a sensor-assay potency score (higher = more potent) of 1.05. TATACAATAACTGAAATGCTAA showed a sensor-assay potency score (higher = more potent) of -0.972. With TTGGCTTTTAGCACCATCTGGA the sensor-assay potency score (higher = more potent) was 0.342. Work on TTTGAGAACTGAGCCATCCTGA yielded a sensor-assay potency score (higher = more potent) of 0.202. TTCAGTAACGACATCCTTGTTT was tested, and the sensor-assay potency score (higher = more potent) was -0.1. TTACTGTTAGCACAACACTTGT gave a sensor-assay potency score (higher = more potent) of -0.946. In the case of TATTTCAGTATCATCATCCTGA, the sensor-assay potency score (higher = more potent) is reported as 0.932. TTTTCGATTGTACTTTTGCAGG was tested, and the sensor-assay potency score (higher = more potent) was -1.34.
